Screens deposited in PubChem BioAssay by National Center for Advancing Translational Sciences (NCATS).
A selection: hits, their analogues and other compounds. The true share with any hit is near 10%.
G9a inh – G9a (human) methyltransferase inhibition; 350,000 compounds, 8.8% hits; Potency, µM (top dose mostly 102 µM), most hits filed as inhibitors; G9a H3K9 monomethylation, AlphaScreen, 2 h; AID 504332; Q96KQ7; also: nearly all actives have a fitted effect of over 75% in size
Target sequence (Q96KQ7 913-1193 limits assumed): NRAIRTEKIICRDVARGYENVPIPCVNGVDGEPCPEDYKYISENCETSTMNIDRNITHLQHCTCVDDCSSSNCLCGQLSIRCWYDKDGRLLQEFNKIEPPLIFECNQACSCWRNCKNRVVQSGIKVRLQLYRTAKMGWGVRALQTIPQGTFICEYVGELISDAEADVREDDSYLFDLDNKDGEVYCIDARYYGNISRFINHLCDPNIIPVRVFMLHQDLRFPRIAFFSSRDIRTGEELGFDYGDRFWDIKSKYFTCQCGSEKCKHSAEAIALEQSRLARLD
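Using a bead-based AlphaScreen, monomethylated H3K9 product from 2 h room-temperature reactions (G9a 20 nM, peptide 500 nM, SAM 20 uM) was detected with 0.5 ug/mL rabbit anti-H3K9me1 antibody.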
Sfp inh – blocks B. subtilis Sfp PPTase activity; Q9F4F7; Biochemical Sfp PPTase activity, qHTS; Potency, µM, usual class: inhibitors; 310,000 compounds, 3.5% hits;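 also: the enzyme is Sfp with the accession as filed and its product quenches rhodamine fluorescence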
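Fluorescence-quenching assay with 15 nM Sfp, 5 uM rhodamine-CoA and 12.5 uM BHQ-2-labelled ybbR peptide in pH 7.6 Hepes/MgCl2 buffer. Enzyme was pre-incubated with compound for 15 min at room temperature. Rate was taken from the 30-min fluorescence change (525/598 nm).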
PLK1 PBD inh – blocks phosphopeptide binding to human PLK1 polo-box domain | P53350 | Plk1 PBD binding of FITC phosphopeptide, fluorescence polarization | Potency, µM, most hits filed as inhibitors | 360,000 compounds, 2.8% hits; also: series mostly up to about 57 µM; nearly all actives have a fitted effect of over 65% in size
VDR inhibitor – blocks the human vitamin D receptor; Potency, µM, hits mostly inhibitors; 400,000 compounds, 0.93% hits; P11473; AID 504847; VDR-SRC2-3 peptide fluorescence polarization, 2 h
Target sequence (P11473 whole entry, looked up): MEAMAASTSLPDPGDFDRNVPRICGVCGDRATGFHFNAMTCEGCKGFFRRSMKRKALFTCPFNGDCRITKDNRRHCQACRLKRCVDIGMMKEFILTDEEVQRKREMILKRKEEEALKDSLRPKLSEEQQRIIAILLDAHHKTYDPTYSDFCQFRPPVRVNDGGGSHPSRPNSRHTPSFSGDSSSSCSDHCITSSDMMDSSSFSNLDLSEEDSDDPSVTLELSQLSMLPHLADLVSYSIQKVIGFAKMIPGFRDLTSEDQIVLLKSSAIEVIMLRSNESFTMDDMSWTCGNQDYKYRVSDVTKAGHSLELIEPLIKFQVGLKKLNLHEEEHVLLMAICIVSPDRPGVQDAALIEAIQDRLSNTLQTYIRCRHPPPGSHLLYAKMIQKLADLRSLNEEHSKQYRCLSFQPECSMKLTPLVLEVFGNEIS
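Measured by FP: displacement of SRC2-3 coactivator peptide from VDR by library compounds, following a two-hour ambient incubation.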
MmCpn inh – blocks the Methanococcus maripaludis chaperonin Mm-Cpn; Potency, µM (titrated, usually from 76.9 µM), most hits filed as inhibitors; purified Mm-Cpn ATPase, ADP Transcreener TR-FRET; 330,000 compounds, 0.031% hits; AID 504842; also: nearly all actives have a fitted effect of over 80% in size
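TR-FRET (320 nm excitation; 590 and 665 nm emission) reports ADP made from 10 uM ATP by 25 nM enzyme; compounds were preincubated 10 min, reaction run 30 min, both at 37°C.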
CCT modulator – modulators of cytosolic chaperonin (CCT/TRiC) activity; purified chaperonin ATPase assay, HTRF ADP detection, 30 min; activity change, % (no concentration beside the values), hits read low; 360,000 compounds, 0.3% hits; AID 651819; in the data active = activity change below about -30%
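TRiC at 40 or 20 nM final (batch-dependent) in 30 mM Tris pH 7.4, 100 mM KCl, 5 mM MgCl2, 1 mM DTT, with compound at single 76 uM and 10 uM ATP, 30 min at 37 deg C. ADP detected by HTRF Transcreener, 665/615 ratio.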
Hits are given with their value; n = inactive; u = inconclusive; x = no result given; [ ] = remark or other dose. Unless noted, calls follow the shape of the dose curve; as a rule, active = well fitted curve in the direction sought with a large enough effect; inconclusive = small, poorly fitted or top-dose-only effect, or another doubt; inactive = no such curve, though single readings can be large; an effect the other way counts as inactive or inconclusive.

SMILES | G9a inh | Sfp inh | PLK1 PBD inh | VDR inhibitor | MmCpn inh | CCT modulator
CC(=O)c1c(C)[nH]c(C(=O)N2CCCCCC2)c1C | n[0.501 µM] | n | 2.67µM | n | n | n
O=S(=O)(NCc1ccco1)c1ccc(S(=O)(=O)N2CCCC2)cc1 | x | 3.16µM | n | n | n | n
COC(=O)c1ccc([C@@H]2Nc3c(OC)ccc(C)c3[C@@H]3C=CC[C@@H]32)cc1 | 3.16µM | x | x | n | x | x
O=C(CSCc1ccc(Cl)cc1)Nc1cccc(C(=O)O)c1 | n | n | n | n | n | n
CNc1nc2[nH]c(=O)c3c(c2s1)OC(N)=C(C#N)C3c1cccc(F)c1 (stereo unspecified) | n | 79µM | n | n | n | n
COc1ccc(CCNC(=O)c2c(C)oc3ncn(C)c(=O)c23)c(OC)c1 | n | x | x | n | x | x
N/C(=N/OS(=O)(=O)c1ccc([N+](=O)[O-])cc1)c1ccncc1 | 10µM | n | n | n | n | n
COc1cccc(-c2nc(N(C)Cc3ccco3)c3ccccc3n2)c1 | n[0.501 µM] | u | x | u | x | x
C(=C\c1ccccc1)/C=N/Nc1nncc(-c2ccccc2)n1 | n | n | x | x | n | x
COc1ccc(S(=O)(=O)NCCc2sc(-c3cccc(F)c3)nc2C)cc1 | n | x | x | n | x | x
COC(=O)Cc1[nH]n(-c2nc3ccccc3s2)c(=O)c1C(C)=Nc1ccc(C)cc1 | 14µM | 56µM | n | n | n | n
O=C(/C=C/c1cccs1)N1CCN(c2ccc(O)cc2)CC1 | 7.9µM | 45µM | n | n | n | n
COc1ccc(CNc2ccc3c(c2)ncn3C)cc1OC | 39.8µM | n | n | n | n | n
C[n+]1ccc(/C=C/c2ccc(Br)cc2)cc1 | u | n | n | n | n | n
Cc1ccc(C(=O)C2=C(O)C(=O)N(Cc3cccnc3)C2c2ccc(Br)cc2)o1 (stereo unspecified) | u | n | n | n | n | n
CC(C)OC(=O)c1ccc(Cn2nnc3sc4c(c3c2=O)CCCC4)cc1 | n | x | x | n | x | x
CC1Cc2ccccc2N1C(=O)COC(=O)c1c2c(nc3ccccc13)CCCCC2 (stereo unspecified) | 2µM | n | n | n | n | n
Cc1ccc(CNC(=O)CSc2ncn[nH]2)cc1 | n | n | n | n | n | n
Cc1nc(NC(=O)c2ccccc2)sc1C | n[0.501 µM] | n | n | n | n | n
CC(C)c1nnc(NC(=O)c2sc3ccccc3c2Cl)s1 | 45µM | n | n | n | n | n
COCCCNc1nc(=S)[nH]c2cc(OC)c(OC)cc12 | n | u | n | n | n | n
COC(=O)N1C(=O)[C@](c2ccccc2)(C(C)C)N1C(=O)OC | x | n | u | n | n | n
CCOc1ccc(OCCN(C)Cc2ccccc2)cc1 | 3.98µM | n | n | n | n | n
CCN1CCN(Cc2c(O)ccc3cc(-c4ccc(OC)cc4)c(=O)oc23)CC1 | n | x | x | n | x | x
CCC(=O)Nc1c(C)nn(-c2ccc(C)c(C)c2)c1C | 28.2µM | n | n | n | n | n
SMILES | G9a inh | Sfp inh | PLK1 PBD inh | VDR inhibitor | MmCpn inh | CCT modulator
Cc1ccc(NC(=O)CN2C(=O)C(c3ccc(F)cc3)=NC2(C)C)c(C)c1 | n | x | x | n | x | x
CC[C@H]1C2=C3C(CC[C@H]4C(OCc5ccc(F)cc5C(F)(F)F)OC[C@](C)([C@@H]34)N(C(=O)OC(C)(C)C)C2)C(COC)C1COC (stereo partly specified) | x | n | x | x | x | x
Cn1c(N)c(-c2ccccc2)c2ccc([N+](=O)[O-])cc2c1=O | 35µM | n | n | n | n | n
Cc1ccc(-n2c(=O)c3c(cnn3C)n(CC(=O)Nc3c(C)cccc3C)c2=O)cc1 | n | x | x | n | x | x
O=C(CN1CCN(c2ccc(F)cc2)CC1)NCc1cccs1 | 2.2µM | u | n | n | n | n
CC/C(C)=N/Nc1nc2c(c(=O)[nH]c(=O)n2C)n1CCc1ccccc1 | 56µM | u | n | n | n | n
Cc1ccc(NN=C2c3ccccc3-c3ccccc32)cc1 | 8.91µM | u | n | n | n | n
FC(F)(F)c1ccc(-c2nc(=S)[nH][nH]2)cc1 | 3.5µM | 56µM | n | u | n | n
COCCn1c(C)cc(/C=C2/NC(=O)N(Cc3ccc(C)cc3)C2=O)c1C | 15.8µM | n | n | n | n | n
CCCC[C@@H]1C[C@H]1C(NC(=O)c1cccnc1)c1ccc(-c2ccccc2)cc1 (stereo partly specified) | x | n | x | x | x | x
Cc1c(C)n(CCc2ccccc2)c2ncnc(NCCCO)c12 | n[12.7 µM] | n | n | n | n | n
Cc1cc(N2CCN(C)CC2)nc2ccc(NC(=S)NCCCN3CCN(C)CC3)cc12 | u | n | n | n | n | n
Cc1ccc(C(=O)Nc2ccc(S(=O)(=O)NCc3ccco3)cc2)cc1 | u | n | n | n | n | n
Cn1cccc1Cc1nnc(SCC(=O)Nc2ccc(F)cc2)n1CCc1ccccc1 | 45µM | n | n | n | n | n
CC(NC(=O)c1cccc(NC(=O)c2nsc3ccccc23)c1)c1ccccc1 (stereo unspecified) | n | x | x | n | x | x
CC(=O)c1ccc(N2CCN(c3ncnc4c3c(-c3ccccc3)cn4-c3cccc(C)c3)CC2)cc1 | n | x | x | n | x | x
COc1ccc(CCNC(=O)CC2Oc3ccc(Cl)cc3NC2=O)cc1OC (stereo unspecified) | 79µM | n | n | n | n | n
CC1=CCC2C(=O)N(c3ccc(C(=O)N4CCCCCC4)cc3)C(=O)C2C1 (stereo unspecified) | n | n | 16.8µM | n | n | n
O=C(O)CCCN1C(=O)/C(=C\c2ccc(-c3nc4ccccc4s3)o2)SC1=S | x | 50µM | 11µM | u | n | n
COc1ccccc1/C=C/C(=O)c1cc(Br)ccc1OC(=O)c1ccco1 | x | x | 24µM | u | x | n
S=c1[nH]nc(Cc2ccc(Cl)cc2)o1 | n | n | 33.6µM | n | n | n
Cc1nn2c3c(cnc2c1-c1ccccc1)C(=O)CC(c1ccco1)C3 (stereo unspecified) | u | 89µM | n | n | n | n
CN1C(=S)N(c2cccnc2)C(=O)/C1=C\c1ccc(C(C)(C)C)cc1 | 40µM | u | n | u | n | n
O=C(Nc1ccc(Cl)cc1F)c1cnc2sc(N3CCOCC3)nn2c1=O | n | x | x | n | x | x
O[C@@](CCN1CCCCC1)(c1ccccc1)[C@@H]1C[C@H]2C=C[C@@H]1C2 | n[21.5 µM] | n | x | n | x | x
